We go through four compounds from PubChem BioAssay (EPA / NIEHS).

Read-out in assay [1]: X-box binding protein 1 (XBP1), XBP1 (gene 7494)
The assay can be described thus: LTEA_HepaRG_XBP1: Life Technologies and Expression Analysis (LTEA) Assay for X-box binding protein 1 (XBP1) using HepaRG (AID 2283540; active means hit-call score of the fitted dose curve at least 0.9, where 1 is the maximum; inactive means score below 0.9). As to conditions: mRNA level, 48 h; actives raise or lower the signal. In a few lines: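 Differentiated human HepaRG cells in serum-free induction medium were exposed in duplicate for 48 h to eight half-log concentrations up to 100 uM in 0.5% DMSO. XBP1 mRNA was quantified by qRT-PCR, normalised to ACTB, GAPDH and POLR2A, with bidirectional fitting against DMSO.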

Assay [2] is described as follows: LTEA_HepaRG_LDH_cytotoxicity: Cytotoxicity Assessment in the Life Technologies and Expression Analysis (LTEA) Assay (AID 2283563).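 Further: LDH activity released into spent culture medium as a marker of cell death.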 In outline: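 Differentiated human HepaRG cells, plated 48 h beforehand, were switched to serum-free induction medium and exposed for 48 h to eight half-log concentrations (top 100 uM) in 0.5% DMSO. LDH was measured in spent medium; activity was fitted relative to DMSO vehicle.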

Assay [3] in a line: TOX21_p53_BLA_p2_viability: Viability Assessment in the Tox21 HCT-116 p53 Agonism Beta-lactamase Assay, Phase 2 (AID 2283591).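 Further: compound exposure lasted 16 h at 37 °C; actives lower the ATP signal meaning cytotoxicity.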 In a few lines:
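HCT-116 p53-bla cells (4000/well) rested 5 h at 37C, then received compounds in DMSO (217-fold dilution) for 16 h at 37C, 5% CO2. After the CCF4 read, CellTiter-Glo was added; ATP luminescence was read after 30 min at room temperature.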

The target of assay [4] is Cellular tumor antigen p53 (Homo sapiens) (UniProt P04637). The assay can be described thus: TOX21_p53_BLA_p2_ratio: Tox21 HCT-116 p53 Agonism Beta-lactamase Assay, Ratio, Phase 2 (AID 2283592). In outline: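 HCT116 cells carrying a p53-responsive beta-lactamase reporter were plated, incubated 5 h at 37C, then dosed with compounds in DMSO (217-fold dilution) for 16 h. CCF4-AM substrate was added for 2 h at room temperature; the 460/530 nm emission ratio gave gain-of-signal activity relative to DMSO.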

The nature of assay [5]: TOX21_p53_BLA_p3_viability: Viability Assessment in the Tox21 HCT-116 p53 Agonism Beta-lactamase Assay, Phase 3 (AID 2283593).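 Further: cells exposed to compound for 16 h before reading.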 In outline:
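HCT-116 cells (4000/well) rested 5 h at 37C, then got DMSO compounds by pin tool (217-fold dilution) for 16 h at 37C, 5% CO2. After the bla read, CellTiter-Glo was added and luminescence read at 30 min, room temperature.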

For assay [6], the target named is Cellular tumor antigen p53 (Homo sapiens) (UniProt P04637). Put plainly: TOX21_p53_BLA_p3_ratio: Tox21 HCT-116 p53 Agonism Beta-lactamase Assay, Ratio, Phase 3 (AID 2283596). In a few lines:
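HCT116 p53-bla cells (4000/well) given compound in DMSO (217-fold dilution) after 5 h, incubated 16 h at 37C. CCF4-AM substrate 2 h at room temperature; 460/530 nm emission ratio, gain fitted against DMSO.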

The nature of assay [7]: TOX21_p53_BLA_p4_viability: Viability Assessment in the Tox21 HCT-116 p53 Agonism Beta-lactamase Assay, Phase 4 (AID 2283597).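 Further: hits lower the luminescence signal meaning cytotoxicity.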 In a few lines: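 HCT116 p53-bla cells (4000/well) rested 5 h at 37C, then received compounds in DMSO (217-fold dilution) for 16 h at 37C, 5% CO2. CellTiter-Glo was added after the CCF4-AM read, and luminescence was read after 30 min at room temperature.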

The target of assay [8] is Cellular tumor antigen p53 (Homo sapiens) (UniProt P04637). The assay can be described thus: TOX21_p53_BLA_p5_ratio: Tox21 HCT-116 p53 Agonism Beta-lactamase Assay, Ratio, Phase 5 (AID 2283599). In a few lines:
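HCT-116 cells carrying a p53-inducible beta-lactamase reporter were seeded at 4000 cells/well and dosed after 5 h with compound in DMSO (217-fold dilution). After 16 h at 37C, CCF4-AM substrate was added for 2 h, and the 460/530 nm emission ratio was scored as gain-of-signal versus DMSO.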

Assay [9] can be described thus: TOX21_p53_BLA_p5_viability: Viability Assessment in the Tox21 HCT-116 p53 Agonism Beta-lactamase Assay, Phase 5 (AID 2283600). In a few lines:
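Cells were plated at 4000/well, rested 5 h at 37C, then given compounds in DMSO (217-fold dilution) for 16 h at 37C, 5% CO2. Following the CCF4-AM beta-lactamase read, CellTiter-Glo was added and luminescence was read after 30 min at room temperature.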

Assay [10] concerns the target Cellular tumor antigen p53 (Homo sapiens) (UniProt P04637). Put plainly: TOX21_p53_BLA_p4_ratio: Tox21 HCT-116 p53 Agonism Beta-lactamase Assay, Ratio, Phase 4 (AID 2283601). In outline: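 HCT116 cells carrying an inducible beta-lactamase reporter were plated at 4000 cells/well, rested 5 h, then exposed to compounds in DMSO (217-fold dilution) for 16 h at 37C. CCF4-AM substrate was loaded 2 h at room temperature; 460/530 nm emission ratio scored gain-of-signal versus DMSO.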

Assay [11] is described as follows: Tanguay_ZF_120hpf_MORT_legacy: (Legacy) Oregon State University Tanguay Lab 120 Hour Post-fertilization zebrafish Assay for Mortality (AID 2283633).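 On AC50: fitted as increase in binary mortality versus DMSO negative control.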 In outline: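 Dechorionated Tropical 5D wild-type zebrafish embryos, one per well from 6 hpf, were statically exposed at 28C in the dark until 120 hpf (0.64% DMSO final). Mortality was scored as present/absent by brightfield microscopy, fitted positively versus DMSO.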

A short description of assay [12]: Tanguay_ZF_120hpf_YSE_legacy: (Legacy) Oregon State University Tanguay Lab 120 Hour Post-fertilization zebrafish Assay for Yolk Sac Edema (AID 2283634). In outline:
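Tropical 5D wild-type embryos, dechorionated with pronase at 4 hpf, were exposed singly from 6 hpf to 120 hpf under static, sealed, dark conditions at 28C with 0.64% DMSO final. Yolk sac edema was scored present/absent by brightfield microscopy.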

A short description of assay [13]: Tanguay_ZF_120hpf_AXIS_legacy: (Legacy) Oregon State University Tanguay Lab 120 Hour Post-fertilization zebrafish Assay for Body Axis Malformation (AID 2283635). In a few lines:
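Tropical 5D wild-type zebrafish embryos, dechorionated with pronase at 4 hpf, were placed singly in wells at 6 hpf and exposed statically to test chemical (0.64% DMSO final) at 28C until 120 hpf, then scored by brightfield for body axis defects.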

The nature of assay [14]: Tanguay_ZF_120hpf_EYE_legacy: (Legacy) Oregon State University Tanguay Lab 120 Hour Post-fertilization zebrafish Assay for Eye Malformation (AID 2283636).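 Further: binary presence or absence of eye malformation scored by brightfield in 120 hpf larvae.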 In outline:
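Dechorionated wild-type Tropical 5D zebrafish embryos were exposed statically from 6 hpf, one per well, to 120 hpf at 28C in sealed, foil-covered plates with 0.64% DMSO. Eye malformation was scored present/absent by brightfield microscopy against DMSO controls.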

A short description of assay [15]: Tanguay_ZF_120hpf_SNOU_legacy: (Legacy) Oregon State University Tanguay Lab 120 Hour Post-fertilization zebrafish Assay for Snout Malformation (AID 2283637). In a few lines: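 Tropical 5D wild-type zebrafish embryos, dechorionated with pronase at 4 hpf, were exposed singly from 6 hpf to 120 hpf statically at 28C in 0.64% DMSO. Snout malformation was scored present/absent by brightfield microscopy, fitted against DMSO.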

The nature of assay [16]: Tanguay_ZF_120hpf_JAW_legacy: (Legacy) Oregon State University Tanguay Lab 120 Hour Post-fertilization zebrafish Assay for Jaw Malformation (AID 2283638). In outline:
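Tropical 5D wild-type embryos, dechorionated with pronase at 4 hpf, were placed singly per well at 6 hpf and statically exposed at 28C until 120 hpf (0.64% DMSO final). Jaw malformation scored as present/absent by brightfield microscopy at 120 hpf, analyzed relative to DMSO.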

Assay [17] can be described thus: Tanguay_ZF_120hpf_OTIC_legacy: (Legacy) Oregon State University Tanguay Lab 120 Hour Post-fertilization zebrafish Assay for Otic Vesicle Malformation (AID 2283639). In outline: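 Embryos from 5D wild-type adults exposed in plates; DMSO 0.64% v/v final. Sealed, light-protected, 28C, static to 120 hpf. Otic vesicle malformation recorded as binary endpoint; gain-of-signal fitted vs DMSO.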

A short description of assay [18]: Tanguay_ZF_120hpf_PE_legacy: (Legacy) Oregon State University Tanguay Lab 120 Hour Post-fertilization zebrafish Assay for Pericardial Edema (AID 2283640). In a few lines: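 Tropical 5D wild-type zebrafish embryos were exposed statically to 120 hpf at 28C, sealed and foil-covered, in 0.64% DMSO final. Pericardial edema was scored present/absent by brightfield microscopy; dead embryos were not scored.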

The nature of assay [19]: Tanguay_ZF_120hpf_BRAI_legacy: (Legacy) Oregon State University Tanguay Lab 120 Hour Post-fertilization zebrafish Assay for Brain Malformation (AID 2283641). In a few lines:
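Tropical 5D wild-type zebrafish embryos were exposed statically in sealed, foil-covered plates at 28C until 120 hpf, with 0.64% (vol/vol) final DMSO. Brain malformation was scored present/absent by brightfield microscopy, relative to DMSO baseline.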

The nature of assay [20]: ATG_XTT_Cytotoxicity: Cytotoxicity Assessment in the Attagene TRANS-FACTORIAL HepG2 Assay (AID 2283584). In outline:
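HepG2 human liver cells, transiently transfected with multiple GAL4-UAS reporter units, were dosed and read at 24 h by XTT as cell number. Loss of signal was fitted relative to DMSO negative control baseline.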

“And” between values parts separate entries of the source, which are not always exact repeats. Identical values can stand only once. Records with an inconclusive call do not appear. A structure can be active in one record and inactive in another. The source made the active and inactive calls. How the source made its calls, unless noted: active means hit-call score of the fitted dose curve at least 0.9, where 1 is the maximum; inconclusive means response in the unintended direction; inactive means score below 0.9.

In general, AC50 refers to the concentration at which the activity in the assay is half-maximal.

Cellular tumor antigen p53 (Homo sapiens), sequence (P04637 whole entry, looked up): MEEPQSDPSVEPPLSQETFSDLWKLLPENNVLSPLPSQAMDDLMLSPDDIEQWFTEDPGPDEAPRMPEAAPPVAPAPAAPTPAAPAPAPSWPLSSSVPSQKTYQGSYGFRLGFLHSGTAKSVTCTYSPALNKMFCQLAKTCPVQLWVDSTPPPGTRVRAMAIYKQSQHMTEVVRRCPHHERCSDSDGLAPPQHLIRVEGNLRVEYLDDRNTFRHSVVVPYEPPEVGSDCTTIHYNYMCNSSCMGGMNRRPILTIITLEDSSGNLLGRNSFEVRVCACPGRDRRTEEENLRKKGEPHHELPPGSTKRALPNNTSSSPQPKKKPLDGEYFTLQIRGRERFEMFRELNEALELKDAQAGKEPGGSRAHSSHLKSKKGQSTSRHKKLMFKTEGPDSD

As for `CC(C)(c1cc(Br)c(O)c(Br)c1)c1cc(Br)c(O)c(Br)c1`, the call in assay [1], in assay [12], in assay [13], in assay [14], in [15] and in [16] was inactive. Moreover, the call in [17], in assay [18] and in assay [19] was inactive. For the same compound, the AC50 in assay [2] is 58.3 µM (active); in [3] it was 35.7 µM (active) and 46 µM (active); in assay [4] it was 54.6 µM (active) and 64.2 µM (active) and 60.5 µM (active); in assay [5], 55.7 µM (active) and 52.9 µM (active) and 46 µM (active); in assay [6], 50.4 µM (active) and 63.7 µM (active) and 58.5 µM (active); in assay [7], 34.3 µM (active) and 46 µM (active). The AC50 is 67.7 µM (active) and 76.3 µM (active) and 65.8 µM (active) in [8]; 44 µM (active) and 57 µM (active) and 63.6 µM (active) in assay [9]; 58.8 µM (active) and 71.4 µM (active) and 63.2 µM (active) in [10]; 4.89 µM (active) in assay [11].

As to `CCCCCCCCCCCC[N+](C)(C)C`, the compound was classed as inactive in [1], in [20], in assay [5], in assay [8], in assay [9] and in assay [11]. Moreover, the compound was called inactive in assay [12], in assay [13], in assay [16], in assay [17], in assay [18] and in assay [19]. The AC50 was 90.4 µM (active) in assay [2]; 85.2 µM (active) and 79.6 µM (active) and 73.5 µM (active) in assay [3]; 14.7 µM (active) and 14.2 µM (active) and 14.1 µM (active) in assay [4]; 85.3 µM (active) in assay [5]; 21 µM (active) and 16 µM (active) and 46.1 µM (active) in assay [6]; 83.2 µM (active) and 46 µM (active) and 46.1 µM (active) in assay [7]. Moreover, the AC50 in [8] was 33.3 µM (active); in assay [10], 37.4 µM (active) and 17.3 µM (active) and 46.4 µM (active).

On to `O=C(Nc1ccc(Cl)cc1)Nc1ccc(Cl)c(Cl)c1`, for which the half-maximal activity concentration (AC50) in [1] is 17.2 µM (active); in assay [2], 24.9 µM (active); in assay [4], 3.12 µM (active) and 5.23 µM (active) and 3.82 µM (active); in [6], 5.76 µM (active) and 4.62 µM (active) and 6.38 µM (active); in assay [8], 6.25 µM (active) and 12.1 µM (active); in [10] it was 4.01 µM (active) and 4.85 µM (active) and 6.48 µM (active). Further, the result in assay [3], in [5], in assay [7], in [8], in assay [9] and in assay [11] was inactive. The compound was classed as inactive in assay [12], in assay [13], in [15], in assay [16], in assay [17] and in assay [18]. The compound was classed as inactive in [19].

Turning to `NCc1cccc(C2CCN(C(=O)c3ccc(C#Cc4ccccc4F)o3)CC2)c1`, the call in [1], in assay [9], in assay [12], in [13], in [14] and in assay [15] was inactive. Moreover, the outcome in [16], in [17], in assay [18] and in assay [19] was inactive. Also, the AC50 in [2] was 81.4 µM (active); in assay [3] it was 68.9 µM (active); in [4], 86.2 µM (active); in assay [5] it was 72.2 µM (active); in assay [6], 86.8 µM (active); in assay [7] it was 65.6 µM (active). The figures for the AC50 in [8] and in [10] were 82.9 µM (active) and 84.4 µM (active), respectively.
